Screens as filed in PubChem BioAssay.
Many of the other results were omitted from the sample, so hits are more common in it than they were.
VCAM1 pot = TNF alpha stimulated VCAM1 expression potentiation | HUVEC TNFa-stimulated VCAM-1 immunofluorescence, high-content imaging; scaled per plate to unstimulated/TNFa-only wells | AID 808 | activation, % at 2 µM | 93,000 tested, 0.19% active;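 active = activation above the screen mean plus 3 SD, with well images confirming the hit on visual review, cut at about 28% in these data, passing the limit was not always enough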;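 also: signal is the number of cytoplasmic VCAM-1 stained grains per positive cell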
VCAM1 pot conf = enhancers of VCAM1 induction in HUVEC – imaging, triplicate retest, confirmation; shares compounds with VCAM1 pot; HUVEC TNFa-stimulated VCAM-1 immunofluorescence imaging; activation, % at 2 µM; 230 tested, under 10 active; AID 1034;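 active = activation above 30% in triplicate retests at 2 µM, then confirmed by visual review of the well images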
Large screens that a line does not name were inactive (follow-up assays come after a bar, where shown).

COCCn1c(SCC(=O)Nc2ccc(Cl)cn2)nc2ccccc21	none
CCN(C(=O)c1cc2cccc(OC)c2oc1=O)C1CCCCC1	none
CCOC(=O)C1=C(C)NC(C)=C(C(=O)OCC)C1C(=O)OC1CCOC1=O (stereo not drawn)	none
CC1=[N+]([O-])C(C)(C)C(C)N(O)C1=O (stereo not drawn)	none
CCOC(=O)Cc1csc(SCC(=O)/C(C#N)=C(\C)N)n1	none
CCN(CC)S(=O)(=O)c1ccc(C(=O)NCCCN=C2NS(=O)(=O)c3ccccc32)cc1	none
Cc1cccc(Oc2ccc(C(=O)NC3CCSC3=O)cn2)c1C (stereo not drawn)	none
CCn1c(SCc2nc(-c3cccs3)no2)nnc1-c1c[nH]c2ccccc12	none
O=C(O)C1C2C=CC(C2)C1C(=O)N1CCN(C/C=C/c2ccccc2)CC1 (stereo not drawn)	none
CCOc1ccc(-c2nc(-c3cccnc3)no2)cc1	none
C=CCNC(=O)CCCOc1ccc(C)cc1	none
Cn1ccnc1SCC(=O)Nc1ccc2ccccc2c1	none
Cc1c2cccn2cc[n+]1C	none
O=c1[nH]c2cc3c(cc2cc1C(c1nnnn1C1CCCCC1)N1CCSCC1)OCCO3 (stereo not drawn)	none
N#Cc1cc2c(=O)n3ccccc3nc2n(CC2CCCO2)c1=N (stereo not drawn)	VCAM1 pot 47.0
CCCN1C2=C(C(=O)CCC2)C(c2ccc(F)cc2)C2=C1c1ccccc1C2=O (stereo not drawn)	none
Cn1c(-c2ccccc2O)cc2ccccc21	none
C=CC(=O)Nc1ccc(Br)cc1	none
O=C(COc1ccc(Br)cc1)Nc1ccc(-c2nnc(-c3ccco3)o2)cc1	none
Cc1ccc(-c2nnc(SCC(C)C)n2C)cc1	none
CC(C)Oc1cc(NC(=O)CSCC(=O)Nc2cccc(C(F)(F)F)c2)c(Cl)cc1Cl	none
O=C(CN1CCN(C(=O)c2ccccc2)CC1)Nc1ccc(Br)cn1	none
CCC(CC)C(=O)NCCc1ccc(S(N)(=O)=O)cc1	none
COCCNC(=O)C(c1cccs1)N(C(=O)Cn1nnc2ccccc21)c1ccc(OC)cc1 (stereo not drawn)	none
CC(C)(C)n1ncc(Oc2ccc(Oc3cnn(C(C)(C)C)c(=O)c3Cl)cc2)c(Cl)c1=O	none
CC(C)C(OC(=O)c1ccco1)C(=O)NCc1ccccc1 (stereo not drawn)	none
O=C1CC(c2ccccc2)CN1S(=O)(=O)c1ccccc1 (stereo not drawn)	none
O=c1c2ccccc2nc(/C=C/c2ccc([N+](=O)[O-])o2)n1CCCO	none
CCCCCOC(=O)Cn1c(SCC(=O)Nc2ccccc2)nc2c1c(=O)[nH]c(=O)n2C	none
COc1ccccc1C(=O)NC(C)C(c1cccs1)N1CCN(C)CC1 (stereo not drawn)	none
Cc1ccc(-n2c(SCc3cc(=O)n4ccsc4n3)nnc2-c2cccnc2)c(C)c1	none
C#CCOC(=O)c1ccccc1C(=O)O	none
CCOC(=O)N1CCN(CC(=O)Nc2ccc(C)c(Br)c2)CC1	none
COC(=O)c1ccc(C(=O)OC)c(NC(=O)CSCc2ccc(Br)cc2)c1	none
CCN(Cc1ccccc1)C(=O)Cn1c(=O)n(CC(=O)NCc2ccco2)c(=O)c2sccc21	none
CN(C)C(=O)Cn1c(SCC(=O)NC2CCCCC2)nc2ccccc21	none
COc1ccc(/C=N/N=C2/NC(=O)C(c3ccccc3)(c3ccccc3)S2)cc1	none
CCc1nnc(SCC(=O)N2CCCc3ccccc32)nc1CC	VCAM1 pot inconclusive | VCAM1 pot conf inactive
CCCOC(=O)C1C2C=C[C@]3(CN(CCc4ccccc4)C(=O)[C@H]13)O2 (stereo partly drawn)	none
CCN1CCN(C(c2cccs2)C(C)NS(=O)(=O)c2ccc(Br)cc2)CC1 (stereo not drawn)	none
CC1CC(NC(=O)Cc2ccc(Br)cc2)CC(C)(C)C1 (stereo not drawn)	none
CCOC(=O)c1cn(CC(=O)Nc2ccc3c(c2)OCCO3)nn1	none
C=CCNC(=O)c1onc(CSc2ccccc2CC)c1C(=O)O	none
CC(C)(C)NC(=O)CN(C(=O)Cn1nnc(-c2ccccc2F)n1)c1cccc2c1CCCC2	none
NC(=O)C1(N2CCCCC2)CCN(S(=O)(=O)c2cc(Cl)ccc2Cl)CC1	none
COc1cccc(/C=N/NC(=O)CC(=O)NCCc2ccc(OC)c(OC)c2)c1	none
CCN1C(=O)/C(=C/c2cn(C)nc2C)SC1=S	VCAM1 pot 53 | VCAM1 pot conf inactive
CCOc1ccc(N2C(=O)CSC2c2ccncc2)cc1 (stereo not drawn)	none
COc1ccc(CCC(=O)NCCc2cn3c(C)csc3n2)cc1	none
COc1nc(C)nc2c1ccc1ccccc12	none
COC1(c2ccccc2)NC(=S)NN=C1c1ccccc1 (stereo not drawn)	none
O=C(CCCSc1nc2ccccc2s1)NC1=NCCS1	none
Cn1c(CN2CCOCC2)nnc1SCC(=O)NC1CCCCC1	VCAM1 pot inconclusive | VCAM1 pot conf inactive
CCCCCn1nc(C)c2c(C)cc(=O)[nH]c21	none
CCOC(=O)c1ccc(-n2[nH]c(-c3ccccc3)cc2=O)cc1	none
CC1CC1C(=O)OCC(=O)NC(=O)NCc1ccco1 (stereo not drawn)	none
CC1CCCN(CC(=O)Nc2ccc(S(=O)(=O)NC3CCCCC3)cc2)C1 (stereo not drawn)	none
O=C(N/N=C/C(Br)=C/c1ccccc1)c1n[nH]c2c1CCC2	none
CCc1ccc(C(=O)COC(=O)c2cccc(N3C(=O)c4c(C)nc5ccccc5c4C3=O)c2)cc1	none
O=C(Nc1ccccc1)N1CCCc2ccccc21	none
CCOC(=O)N1CCC(NC(=O)c2ccc(CS(=O)(=O)c3ccc(OC)cc3)o2)CC1	none
Cc1nc2ccccc2n1CCCOc1ccccc1	none
O=C(N/N=C/c1cc2c(cc1Cl)OCO2)c1ccccn1	none
CC(C)NC1CS(=O)(=O)CC1O (stereo not drawn)	none
Cc1ccc(S(=O)(=O)c2cc3c(=O)n4ccccc4nc3n(Cc3ccco3)c2=N)cc1	none
CCN1C(=O)/C(=C/C=C2/SCCN2C)SC1=S	none
O=C(CC(NS(=O)(=O)c1ccc(Cl)cc1)c1ccco1)N1CCc2ccccc21 (stereo not drawn)	none
Cc1ccccc1NC(=O)Cn1nc(C(F)(F)F)cc1C1CC1	VCAM1 pot 54 | VCAM1 pot conf inactive
Cc1ccc(-n2nnnc2-c2cnc(-c3cccnc3)nc2C(F)(F)F)cc1	VCAM1 pot 52 | VCAM1 pot conf inactive
O=C1CC(c2ccccc2)Cc2nc3ncnn3cc21 (stereo not drawn)	none
COc1cccc(Nc2nc(=O)[nH]nc2C)c1	none
CCCCP(=O)(CCCC)Cc1ccccc1O	none
CCCC1(C(=O)OCC)NC(c2ccc(OC)cc2OC)C2C(=O)N(c3ccc4c(c3)OCCO4)C(=O)C21 (stereo not drawn)	none
Cc1nc(CS(=O)(=O)c2ccccc2)cc(N2CCOCC2)n1	none
Cc1cc(=O)oc2ccc(OCC(=O)N3CCC(C)CC3)cc12	none
CC(=O)c1c(C)cc(C)c(CSc2nnc(-c3ccco3)o2)c1C	none
O=C1Nc2ccc(F)cc2C12SCCS2	none
CCC(=O)NC(Nc1cccc(C)n1)(C(F)(F)F)C(F)(F)F	none
CCOC(=O)c1cc2nc(Nc3ccc(OC)cc3)sc2s1	none
CCCC(C)NC(=O)c1cc(Cl)ccc1OC (stereo not drawn)	none
O=C(CSc1nnc2c3cc(F)ccc3nc(-c3ccccc3)n12)N1CCOCC1	none
CCOC(=O)c1ccc(-n2nc(C(F)(F)F)c3c(C)cc(=O)oc32)cc1	VCAM1 pot 57.1
